The values below come from PubChem BioAssay (Tox21).

The nature of experiment [1]: A CellTox Green Cytotoxicity Assay to monitor cytotoxicity in HEK293 cells - 40 hour (AID 1224871). Note: nearly all actives have a fitted effect of over 45% in size. Note: potency is the fitted concentration of half-maximal effect. The gist of the method:
(§1)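 HEK293 cells premixed with CellTox Green dye were seeded at 600 cells/well and left 5 h at 37 C/5% CO2 before pin transfer of 23 nL compound in DMSO. Fluorescence from dye bound to dead-cell DNA was read during 40 h treatment.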

Experiment [2] is described as follows: qHTS RealTime-Glo MT Cell Viability Assay in HEK293 cells - 16 hour (AID 1224872). Note: top concentration of the series differs between compounds; nearly all actives have a fitted effect of over 50% in size. In outline: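 Luminescence generated by NanoLuc from substrate produced by living HEK293 cells served as the viability signal. Each value reflects the reading at its stated time point during continuous 40 h compound exposure at 37 C.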
The nature of experiment [3]: qHTS RealTime-Glo MT Cell Viability Assay in HepG2 cells - 8 hour (AID 1224873). Note: nearly all actives have a fitted effect of over 55% in size. The gist of the method:
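HepG2 cells (600/well) mixed with RealTime-Glo MT reagent, settled 5 h at 37 C/5% CO2 before compound addition. Nonlytic NanoLuc luminescence from viable-cell prosubstrate reduction read repeatedly during 40 h treatment at 37 C.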

Experiment [4] is described as follows: qHTS RealTime-Glo MT Cell Viability Assay in HEK293 cells - 40 hour (AID 1224874). Note: nearly all actives have a fitted effect of over 50% in size. To be noted: RealTime-Glo luminescence; max response: active compounds read low. In outline: (§2)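 HEK293 cells mixed with RealTime-Glo reagents (NanoLuc plus cell-permeant prosubstrate) at 600 cells/well, preincubated 5 h at 37 C/5% CO2, then given 23 nL compound in DMSO. Nonlytic luminescence from viable cells was read at 0, 8, 16, 24, 32 and 40 h.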

Experiment [5] is described as follows: A CellTox Green Cytotoxicity Assay to monitor cytotoxicity in HEK293 cells - 24 hour (AID 1224875). For activity change: series mostly up to about 77 µM. Note: nearly all actives have a fitted effect of over 45% in size. Note: potency is the fitted concentration of half-maximal effect. In outline: as §1
Experiment [6] in a line: A CellTox Green Cytotoxicity Assay to monitor cytotoxicity in HepG2 cells - 16 hour (AID 1224876). Note: nearly all actives have a fitted effect of over 45% in size. Note: potency is the fitted concentration of half-maximal effect. In outline: (§3)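 HepG2 cells were seeded together with the CellTox Green dye at 600 cells/well, left 5 h at 37 C/5% CO2, then given compounds in DMSO. Fluorescence from dye bound to dead-cell DNA was read repeatedly over 40 h of treatment at 37 C.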
A short description of experiment [7]: qHTS RealTime-Glo MT Cell Viability Assay in HepG2 cells - 32 hour (AID 1224877). Note: nearly all actives have a fitted effect of over 55% in size. In outline: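 Tox21 10K library screened in qHTS format on HepG2 cells carrying RealTime-Glo reagents. Compounds were added after a 5 h preincubation, and the luminescent signal from continuous culture was measured repeatedly during 40 h treatment.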
Experiment [8] is described as follows: A CellTox Green Cytotoxicity Assay to monitor cytotoxicity in HepG2 cells - 24 hour (AID 1224878). Note: nearly all actives have a fitted effect of over 45% in size. Note: potency is the fitted concentration of half-maximal effect. The gist of the method:
as §3

Experiment [9] is described as follows: A CellTox Green Cytotoxicity Assay to monitor cytotoxicity in HepG2 cells - 40 hour (AID 1224879). Note: nearly all actives have a fitted effect of over 40% in size. Note: potency is the fitted concentration of half-maximal effect. In outline:
as §3

Experiment [10] in a line: qHTS RealTime-Glo MT Cell Viability Assay in HEK293 cells - 0 hour (AID 1224880). The gist of the method: as §2

“And” between values parts separate entries of the source, which are not always exact repeats. Identical values can stand only once. Inconclusive results are not listed. A number with no mark means an inactive call. The source made the active and inactive calls. Calls come from the whole dose curve; as a rule, active = well fitted curve in the direction sought with a large enough effect in the repeat runs; inconclusive = weak or mixed curves; inactive = no such curve, though single readings can be large; an effect the other way counts as inactive or inconclusive.
% is set by controls: 0 for no effect and ±100 for the full control effect.

On to `N#CN`, for which the Potency result in experiment [1], in experiment [2], in experiment [5], in experiment [6], in experiment [7] and in experiment [8] was “inactive” each time. The Potency result in experiment [9] is “inactive”. For the same compound, the compound was called inactive in [3] and in experiment [10]. In [4], the max response was 4.8%.
On to `O=S1(=O)OCCO1`, for which the Potency entry in [1], in [2], in experiment [5], in experiment [6], in experiment [7] and in [8] was “inactive” throughout. The Potency entry in experiment [9] is “inactive”. The result in [3] and in experiment [10] was inactive. The max response in experiment [4] is 4.27%.
As to `O=C(O)CBr`, the Potency result in [1], in experiment [2], in [5], in experiment [6], in [7] and in experiment [8] was “inactive” in each case. The Potency entry in experiment [9] was “inactive”. The compound was called inactive in experiment [3] and in experiment [10]. In [4], the max response was -0.861%.
For `O=C(Cl)CCl`, the Potency result in [1], in [2], in experiment [5], in experiment [6], in experiment [7] and in [8] was “inactive” in each case. For the same compound, the Potency result in experiment [9] is “inactive”. Further, the call in experiment [3] and in [10] was inactive. In addition, the max response in experiment [4] was 0.179%.
As to `Oc1ccc2c3c1O[C@H]1[C@@H](O)C=C[C@H]4[C@@H](C2)NCC[C@@]341`, the Potency entry in experiment [1], in [2], in [5], in experiment [6], in experiment [7] and in experiment [8] was “inactive” each time. Further, the Potency result in experiment [9] is “inactive”. Moreover, in [3], the result was inactive. Further, the max response in [4] was -1.32%.
Regarding `CCCN1CCC[C@@H]2Cc3nc(N)ncc3C[C@H]21`, the Potency in [1] is 16.9 µM (active); in experiment [5], 16.9 µM (active); in experiment [6], 21.3 µM (active); in [8] it was 21.3 µM (active); in [9], 21.3 µM (active). Also, the Potency result in experiment [2] and in [7] was “inactive” throughout. For the same compound, the result in [3] and in [10] was inactive. Also, in [4], the max response is 3.64%.
On to `ClCC1CO1` (centres undefined), for which the Potency result in experiment [1], in [2], in experiment [5], in experiment [6], in experiment [7] and in experiment [8] was “inactive” throughout. Further, the Potency result in experiment [9] was “inactive”. Besides, the result in experiment [3] and in experiment [10] was inactive. The max response in [4] is -2.45%.
Regarding `Cn1c(N)nc2c3cccnc3ccc21`, the Potency result in experiment [1], in experiment [2], in experiment [5], in experiment [6], in experiment [7] and in experiment [8] was “inactive” throughout. In experiment [9], the Potency result was “inactive”. Besides, the outcome in experiment [3] and in [10] was inactive. In experiment [4], the max response is -11%.
`COc1cc(CCN)cc(OC)c1OC`: the Potency entry in [1], in [2], in experiment [5], in experiment [6], in experiment [7] and in experiment [8] was “inactive” throughout. In [9], the Potency result is “inactive”. The call in experiment [3] and in experiment [10] was inactive. In [4], the max response is -4.29%.
As to `Cc1ccc(S(=O)(=O)N[C@@H](CCCCN)C(=O)CCl)cc1`, the Potency result in [1], in [2], in experiment [5], in experiment [6], in experiment [7] and in experiment [8] was “inactive” throughout. Also, the Potency entry in experiment [9] is “inactive”. The outcome in [3] and in experiment [10] was inactive. The max response in experiment [4] was 2.57%.
On to `NCCOS(=O)(=O)O`, for which the Potency result in experiment [1], in experiment [2], in experiment [5], in experiment [6], in [7] and in [8] was “inactive” each time. In [9], the Potency entry was “inactive”. Moreover, the call in experiment [3] and in [10] was inactive. For the same compound, the max response in experiment [4] was 1.3%.
Turning to `C/C(=N\NC(=O)Nc1cc(F)cc(F)c1)c1ncccc1C(=O)O`, the Potency entry in experiment [1], in experiment [2], in [5], in [6], in [7] and in experiment [8] was “inactive” each time. Besides, the Potency entry in [9] was “inactive”. The compound was called inactive in experiment [3] and in experiment [10]. In [4], the max response is -7.58% and 0.112%.
Take `CCOC(=O)C(SP(=S)(OC)OC)c1ccccc1` (centres undefined): the Potency entry in experiment [1], in experiment [2], in experiment [5], in [6], in experiment [7] and in experiment [8] was “inactive” in each case. Moreover, the Potency entry in [9] is “inactive”. Also, the compound was called inactive in [3] and in experiment [10]. For the same compound, the max response in experiment [4] was -6.34%.
On to `ClCCN1CCCC1`, for which the Potency entry in [1], in experiment [2], in [5], in experiment [6], in experiment [7] and in experiment [8] was “inactive” in each case. Further, in [9], the Potency entry was “inactive”. For the same compound, the compound was classed as inactive in [3] and in [10]. Also, the max response in [4] was 8.04%.
On to `CC(C)[C@]12CC(=O)[C@H](C)[C@H]1C2`, for which the Potency entry in [1], in experiment [2], in experiment [5], in [6], in [7] and in experiment [8] was “inactive” throughout. The Potency result in experiment [9] was “inactive”. Further, the compound was called inactive in [3] and in experiment [10]. For the same compound, in experiment [4], the max response is -4.49%.
For the compound `Clc1ccc(C(Cl)(Cl)Cl)cn1`, the Potency in experiment [1] and in experiment [5] was 34.7 µM (active) in each case. In addition, the Potency result in experiment [2], in [6], in experiment [7], in experiment [8] and in experiment [9] was “inactive” in each case. The compound was classed as inactive in [3] and in [10]. For the same compound, the max response in experiment [4] is 1.5%.
Consider `O=C(Cl)OCc1ccccc1`, for which the Potency result in experiment [1], in experiment [2], in [5], in experiment [6], in experiment [7] and in experiment [8] was “inactive” each time. In [9], the Potency entry is “inactive”. The outcome in experiment [3] and in experiment [10] was inactive. In experiment [4], the max response is 10.6%.
In the case of `Cn1c(CCCC(=O)O)nc2cc(N(CCCl)CCCl)ccc21`, the Potency entry in [1], in experiment [2], in [5], in experiment [6], in experiment [7] and in experiment [8] was “inactive” each time. Moreover, the Potency entry in experiment [9] is “inactive”. For the same compound, the outcome in [3] and in [10] was inactive. The max response in experiment [4] was 1.4%.
For the compound `CC(=O)OCC1=C(C(=O)O)N2C(=O)[C@@H](N)[C@H]2SC1`, the cytotoxicity increase in [1] is -4.55% [at 15.8 µM]; in experiment [6], 0.706% [at 15.8 µM]; in experiment [9], -2.77% [at 15.8 µM]. Besides, the activity change, negative = cytotoxicity is 5.5% [at 15.8 µM] in [2] and -1.9% [at 15.8 µM] in [10]. Further, in experiment [3], the viability change, negative = cytotoxic is 1.05% [at 15.8 µM]. Besides, in experiment [4], the max response was 21.8%. For the same compound, in [5], the activity change was 11.8% [at 15.8 µM, active compounds read high]. Moreover, the activity change, negative = cytotoxic in experiment [7] is 0.0723% [at 15.8 µM]. Moreover, in experiment [8], the cytotoxicity was 0.21% [at 15.8 µM].
`ClC(Cl)(Cl)Cl`: the Potency result in experiment [1], in experiment [2], in experiment [5], in [6], in [7] and in experiment [8] was “inactive” in each case. For the same compound, the Potency entry in [9] was “inactive”. Besides, the call in experiment [3] and in experiment [10] was inactive. Besides, the max response in experiment [4] was 2.56%.
With `CCOP(=S)(OCC)Oc1ccc(Cl)cc1Cl`, the Potency result in experiment [1], in experiment [2], in experiment [5], in experiment [6], in experiment [7] and in [8] was “inactive” in each case. The Potency result in experiment [9] was “inactive”. Moreover, the result in experiment [3] and in [10] was inactive. For the same compound, the max response in experiment [4] was 2.64%.
With `N#CN=C1SCCN1Cc1ccc(Cl)nc1`, the Potency entry in experiment [1], in experiment [2], in [5], in [6], in experiment [7] and in experiment [8] was “inactive” each time. Further, the Potency entry in [9] is “inactive”. For the same compound, the result in [3] and in [10] was inactive. The max response in [4] is -3.59%.
Regarding `BrCc1ccc(Br)cc1`, the Potency entry in experiment [1], in experiment [2], in experiment [5], in [6], in [7] and in experiment [8] was “inactive” throughout. Moreover, the Potency result in [9] is “inactive”. Besides, the outcome in experiment [3] and in [10] was inactive. The max response in experiment [4] is 4.4%.
Turning to `COc1cc(CC(C)N)cc(OC)c1OC` (centres undefined), the Potency result in experiment [1], in experiment [2], in [5], in experiment [6], in [7] and in experiment [8] was “inactive” each time. In addition, the Potency result in experiment [9] is “inactive”. The call in [3] and in experiment [10] was inactive. The max response in experiment [4] is -3.07%.
